Measurements taken from PubChem BioAssay (NCI).
The panel holds about 83,000 compounds, 20% with a hit somewhere; the sample as a whole holds those more often.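 Step 1: grow cells in 96-well plates. Step 2: add test compound at a single concentration. Step 3: incubate 48 h. Step 4: record percent growth.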 Values without a mark were called inactive. The source made the active and inactive calls. The calls were made as follows: active = growth percent below 10; inactive = the rest.

Key:
Assay in all cases: NCI-60 one-dose screen, 48 h (100 = growth as untreated, 0 = no growth, -100 = all killed)
Conditions in all cases: 10 µM unless noted
[1] = system: DU-145 prostate
[2] = system: K-562 leukemia
[3] = system: MALME-3M melanoma
[4] = system: MDA-MB-231 breast
[5] = system: RXF 393 renal
[6] = system: SF-268 CNS
[7] = system: SF-295 CNS
[8] = system: SF-539 CNS
[9] = system: UACC-257 melanoma
[10] = system: M14 melanoma
[11] = system: HCT-15 colon
[12] = system: HT29 colon
[13] = system: SNB-75 CNS
[14] = system: SNB-19 CNS
[15] = system: U251 CNS
[16] = system: SK-MEL-5 melanoma
[17] = system: UACC-62 melanoma
[18] = system: LOX IMVI melanoma
[19] = system: SK-MEL-28 melanoma
[20] = system: PC-3 prostate

Compound | growth [1] | growth [2] | growth [3] | growth [4] | growth [5] | growth [6] | growth [7] | growth [8] | growth [9] | growth [10] | growth [11] | growth [12] | growth [13] | growth [14] [%] | growth [15] [%] | growth [16] | growth [17] | growth [18] | growth [19] | growth [20]
CCOC(=O)c1cc(C(=O)c2cc(OC)cc(OC)c2)n2ccc3ccccc3c12 | 100% | 98.7% | 99.1% | 80.1% | 61.5% | 78.1% | 94.9% | 74.1% | 93.4% | 105% | 100% | 101% | -7.31% (active) | 55.2 | 81.8 | 100% | 91.1% | 88.9% | 107% | –
C=C1C(=O)O[C@H]2[C@H]1CC/C(COC(=O)NCc1c[nH]c3ccc(Cl)cc13)=C\CC[C@@]1(C)O[C@@H]21 | -72.2% (active) | 0.207% (active) | -57.1% (active) | -70.4% (active) | -92.5% (active) | -3.81% (active) | 63.8% | -54.9% (active) | 19.4% | -53.2% (active) | -60.2% (active) | -78.8% (active) | -6.74% (active) | 32.3 | – | -17.6% (active) | -73.8% (active) | -76.3% (active) | -63% (active) | 9.72% (active)
CC(=O)O[C@H]1Cc2c([nH]c3ccccc23)[C@@H](c2ccc(Cl)cc2)N1C(=O)CCNC(C)(C)C | 65.2% | 8.71% (active) | -37.8% (active) | -26% (active) | 39.6% | 61.3% | 68.3% | 40.1% | 65.1% | -0.737% (active) | 69.9% | 29% | 42.6% | 69.3 | – | -79.5% (active) | 53.1% | 25.6% | – | 36.3%
O=[N+]([O-])c1cc(Br)c2cccc3c2c1CC3 | 112% | 100% | 120% | 87.1% | 110% | 109% | 116% | 103% | 106% | 104% | 100% | 108% | 100% | 98.7 | 99.8 | 102% | 89% | 109% | 106% | –
N#C/C(=C\c1ccccn1)c1nc2cc(Cl)ccc2s1 | 92.8% | 48.3% | 87.5% | 61.3% | 60.3% | 68.8% | 94.4% | 63.1% | 91.8% | 89.9% | 63.5% | 86.4% | 8.52% (active) | 85.9 | – | 83.7% | 68.1% | 72.7% | 101% | 44.1%
COc1ccc(C(=O)c2cc(C)c(OC)c(C)c2)c(OC)c1OC(=O)C(Cl)Cl | 4.39% (active) | 8.43% (active) | 58.9% | 18.8% | 38.7% | 25% | 14.5% | -16% (active) | 48.1% | -9.89% (active) | 3.34% (active) | 22.4% | 56.3% | 22.2 | 13.5 | -20.8% (active) | 29.3% | 20.3% | 53.3% | –
COc1cc(/C(C)=C(\c2ccc(Cl)cc2)c2ccc(OCCN(C)C)cc2)ccc1F | 67.9% | 8.38% (active) | -7.62% (active) | 50.8% | 60.5% | 70.8% | 89.7% | 71.7% | -4.66% (active) | 31.5% | 18.1% | 5.91% (active) | 65.4% | 87.7 | – | 44.2% | 50.3% | 38.3% | 64.5% | 58.1%
CC(C)(C)c1cc(/C=N/NC(=O)c2ccccc2NC(=O)c2cccs2)c(O)c(C(C)(C)C)c1 | 32.5% | 13.1% | 49.6% | 44.3% | 64.6% | 24.6% | 40% | 51.7% | 38.6% | 27.6% | 17.1% | 25.3% | 34.9% | 40.6 | 13.8 | 22.9% | 13.1% | -34.2% (active) | 51.5% | –
COc1cc(/C=C/c2cc(O)c(C(C)=O)c(O)c2)cc2c1O[C@]1(C)CC[C@@H](O)C(C)(C)[C@H]1C2 | 74.5% | 31.6% | 65.8% | 37.6% | -19.4% (active) | 55.8% | 8.72% (active) | 9.14% (active) | 76.4% | 51.5% | 42.8% | 34.9% | 7.67% (active) | 56.4 | – | 65.2% | 38.7% | 35.1% | 51.4% | 45.2%
COc1cc(F)c(/C=C/c2cc(/C=C/c3cc(OC)c(OC)cc3F)on2)cc1OC | 88.2% | 63.3% | 69.3% | 83% | 92.8% | 86.7% | 97.7% | 98% | 86.3% | 80.9% | 82.1% | 77.9% | 98.2% | 76.8 | – | 91.9% | 66.1% | 81.9% | 82.7% | 74%
O=C(c1nc2ccccc2[nH]1)C1C(c2ccc(Br)cc2)C2CC3CCCC[C@H]3N2[C@@]12C(=O)Nc1cc(Cl)ccc12 (stereo partly drawn) | 52% | 25.3% | 32% | 41.6% | 34% | 42% | 31.6% | 56% | 43.2% | 26.9% | 23.7% | 27.9% | 49.1% | 49.8 | – | 51% | 58% | 30% | 62.4% | 28.4%
CCSCC1CC(O)(c2ccccc2)CC(c2ccc(F)cc2)O1 (stereo not drawn) | 9.94% (active) | 11.9% | -17.8% (active) | 20.6% | -5.44% (active) | 20% | -14.8% (active) | 36.5% | 35.7% | 5.84% (active) | 17.4% | 2.51% (active) | 33.1% | 36.1 | – | -36% (active) | 29.2% | 4.29% (active) | 26.9% | 9.83% (active)
CCOC(=O)c1cc(C(=O)c2ccc(OC)c(OC)c2)n2ccc(/C=C/c3cc[n+](CC(=O)c4ccc(OC)c(OC)c4)cc3)cc12 | 96.3% | 78.2% | 97.3% | 89.4% | 111% | 99.5% | 102% | 87.3% | 98.7% | 96.9% | 104% | 95.5% | 79.4% | 90.6 | – | 98% | 96.6% | 87.7% | 104% | 92.8%
CCN(Cc1ccccc1)c1ccc(C=O)cc1 | 110% | 93.3% | 117% | 96.5% | 88.6% | 106% | 114% | 87.7% | 106% | 102% | 91% | 107% | 82.1% | 99.2 | – | 98.9% | 85.2% | 91% | 115% | 75.3%
COC(=O)C(OC(C)=O)C(OC(C)=O)c1ccc(OC)c(OC)c1 (stereo not drawn) | 102% | 83.2% | 104% | 92.7% | 125% | 99.6% | 101% | 105% | 82.5% | 93.9% | 97.8% | 97.2% | 96.4% | 103 | 97.5 | 97.7% | 100% | 90% | 102% | –
COc1cc(/C=C\c2cc(OC)c(OC)c(OC)c2)cc(NC(=O)/C=C/c2cc(OC)c(OC)c(OC)c2)c1OC | 78% | – | 48.7% | 51.3% | 28.7% | 72.6% | 32.6% | 56.4% | 68.4% | 37.9% | 34.6% | 32% | 51.8% | 72 | 71 | -45.3% (active) | 29.7% | 35.5% | 47.6% | 29.3%
